Screening data from PubChem.
Hits are enriched below; roughly 1.1% of the tested compounds scored in any of these assays.
STK33 kin inh – human STK33 kinase inhibition | Q9BYT3 | ADP-Glo luminescence, MBP substrate | inhibition, % at 12.5 µM | 27,000 tested, 0.44% active | AID 2322; in the data active means inhibition above about 20%
ID4 SMM – binds human ID4 protein on microarray. P47928. small molecule microarray, Flag-ID4 binding, fluorescence F/B. calls only. 31,000 tested, 1.2% active. AID 624137; call rule not given here;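 further: a binder raises fluorescence above local background on the spot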
Target sequence (P47928 whole entry, looked up): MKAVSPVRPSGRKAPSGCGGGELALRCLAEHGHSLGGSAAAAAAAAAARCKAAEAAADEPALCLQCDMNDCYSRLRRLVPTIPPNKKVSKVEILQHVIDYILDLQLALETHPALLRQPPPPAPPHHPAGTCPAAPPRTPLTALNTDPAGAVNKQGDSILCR
Active calls of the source: *; i = inactive; . = no result shown; + = active, no number.

SMILES	STK33 kin inh	ID4 SMM
O=C1c2ccccc2-c2n[nH]c3cccc1c23	110.8*	i
COc1ccc(S(=O)(=O)N2CCN(Cc3ccc(OCCO)cc3)CC2)cc1	-0.9	+
COc1ccc(CN(C)C[C@H]2Oc3ccc(NC(=O)Cc4cn(C)c5ccccc45)cc3CC(=O)N([C@@H](C)CO)C[C@H]2C)cc1	.	i
COc1ccc(CN(C)C[C@@H]2Oc3ccc(NC(=O)Cc4cn(C)c5ccccc45)cc3CC(=O)N([C@@H](C)CO)C[C@H]2C)cc1	.	+
COc1ccc(NC(=O)CSc2ncnc3c2sc2nc(N4CCOCC4)c4c(c23)CC(C)(C)OC4)cc1	2.7	i
COc1ccc(NC(=O)Nc2cccc3c2O[C@H](CN(C)S(=O)(=O)c2ccc(Cl)cc2)[C@H](C)CN([C@@H](C)CO)C3=O)cc1	.	+
CCC(=O)c1c(OCC(N)=O)ccc2c(C)cc(=O)oc12	.	i
COc1ccc(OCC(=O)Nc2cc(-c3nnc(OC)c4ccccc34)ccc2N2CCCCC2)cc1	3.5	i
COc1cc(Br)c(CN(CCc2ccc(O)cc2)C(=O)C(F)(F)F)cc1O	.	i
Cc1ccc(-c2cnc3c(c2)C(=O)N([C@@H](C)CO)C[C@H](C)[C@@H](CN(C)C)O3)cc1	.	i
CNC[C@H]1Oc2ccc(NC(=O)c3ccncc3)cc2CC(=O)N([C@H](C)CO)C[C@@H]1C	.	i
COCCOC(=O)N1C(=O)[C@@]2(c3cc(C#Cc4ccc(OC)cc4)ccc31)[C@H](c1ccccc1OCCO)N1[C@H](c3ccccc3)[C@H](c3ccccc3)OC(=O)[C@H]1[C@@H]2C(N)=O	1.2	.
O=C(O)CNc1ncnc2oc(-c3ccccc3)c(-c3ccccc3)c12	43.4*	i
C[C@@H]1O[C@@H](O[C@@H]2C=C(CO)[C@H]3[C@H](O[C@@H]4O[C@H](CO)[C@@H](O)[C@H](O)[C@H]4O)OC=C[C@H]32)[C@H](O)[C@H](O)[C@H]1OC(=O)/C=C/c1ccccc1	-4.5	.
CNC[C@H]1Oc2ccc(NC(=O)Nc3ccc4c(c3)OCO4)cc2C(=O)N([C@@H](C)CO)C[C@H]1C	.	+
COC(=O)CSc1nc2ccccc2[nH]1	-0.7	.
CC1CCc2c(sc(NC(=O)c3nc4ncccn4n3)c2C(N)=O)C1 (stereo unspecified)	-0.3	i
Cc1noc(C)c1NC(=O)N(C)C[C@H]1Oc2ccc(NC(=O)Nc3ccc(F)cc3)cc2CC(=O)N([C@H](C)CO)C[C@H]1C	-0.5	+
O=C(CSc1nc2sccc2c(=O)[nH]1)Nc1ccccc1	2.4	i
C[C@@H]1CCCCO[C@H](CN(C)S(=O)(=O)c2cn(C)cn2)[C@@H](C)CN([C@H](C)CO)C(=O)c2cc(NS(C)(=O)=O)ccc2O1	2.6	i
O=C(CSc1nnc(-c2ccco2)n1-c1cccc2ccccc12)Nc1ccc(C(=O)O)cc1	-1.0	+
C[C@@H]1CCCCO[C@@H](CN(C)C(=O)c2ccccc2)[C@@H](C)CN([C@@H](C)CO)C(=O)c2cc(NC(=O)Nc3ccc4c(c3)OCO4)ccc2O1	.	i
Cn1c(SCC(=O)Nc2c(F)cc(F)cc2Br)nnc1-c1ccco1	0.3	+
CN(C)CCCCCCNC(=O)[C@H]1C[C@H]2C(=O)N3CCC[C@H]3C(=O)N2[C@H]1c1cccc(OCCO)c1	-3.4	+
NC(=O)NCC#Cc1ccc2c(c1)[C@]1(C(=O)N2)[C@H](c2ccc(OCCO)cc2)N2[C@H](c3ccccc3)[C@H](c3ccccc3)OC(=O)[C@H]2[C@@H]1C(=O)Nc1nc2ccccc2s1	.	i
SMILES	STK33 kin inh	ID4 SMM
C[C@@H]1CN([C@@H](C)CO)S(=O)(=O)c2ccc(C3=CCCC3)cc2O[C@H]1CN(C)C(=O)Nc1ccc2c(c1)OCO2	.	+
O=[N+]([O-])c1ccccc1CN1CCN(CCO)CC1	1.8	+
C[C@H]1CN([C@@H](C)CO)C(=O)c2cc(-c3ccc(C(=O)N(C)C)cc3)cnc2O[C@@H]1CN(C)C	.	i
CNC[C@@H]1Oc2ccc(NC(=O)Nc3cccc4ccccc34)cc2CC(=O)N([C@@H](C)CO)C[C@H]1C	.	+
COc1ccc(-c2nnc(SCC(=O)Nc3cccc(F)c3)n2C)cc1	1.5	i
O=C(CSc1nccc(=O)[nH]1)Nc1cccc(I)c1	-0.2	i
C[C@@H]1CCCCO[C@H](CN(C)S(=O)(=O)c2ccc(F)cc2)[C@@H](C)CN([C@@H](C)CO)C(=O)c2cc(NC(=O)Nc3ccccc3)ccc2O1	.	i
Cc1ccc2c(C(=O)Nc3sc4c(c3C(N)=O)CCCCC4)cc(-c3ccccn3)nc2c1C	5.7	+
COc1ccc2nc(NC3=NC(c4ccccc4)CC(=O)N3)nc(C)c2c1 (stereo unspecified)	-1.4	+
CC/C=C\C/C=C\C/C=C\CCCCCCCC(=O)O	1.5	+
O=C(NCc1ccccn1)Nc1ccc(F)cc1F	-5.1	i
COc1cc(O)c2c(=O)cc(-c3ccc(O)cc3)oc2c1	7.0	.
CC(Sc1ncnc2sc(-c3ccccc3)cc12)C(=O)Nc1cc(Cl)ccc1Cl (stereo unspecified)	-0.4	i
Cc1cc(NC(=O)CSc2nnnn2-c2ccccc2)ccc1Cl	-1.2	i
OCCCc1nc2ccccc2n1Cc1c(F)cccc1Cl	-2.8	i
O=C(NCc1ccc(F)cc1)[C@H]1C[C@H]2C(=O)NCC(=O)N2[C@H]1c1cccc(OCCO)c1	-5.6	i
COc1cccc(-c2cnc3c(c2)C(=O)N([C@@H](C)CO)C[C@@H](C)[C@@H](CN(C)Cc2cccnc2)O3)c1	.	i
Cc1ccc(NC(=O)CSc2nnnn2C)c(C)c1	3.7	i
COc1cc(SC)ccc1C(=O)NCCc1c[nH]c2ccccc12	0.9	i
CSc1cc(-c2nccs2)[nH]n1	.	i
C[C@@H]1CN([C@@H](C)CO)C(=O)c2cc(NC(=O)CCCN(C)C)ccc2O[C@H]1CN(C)C(=O)Nc1cccc2ccccc12	.	+
C[C@@H]1CN([C@@H](C)CO)C(=O)c2cc(NS(C)(=O)=O)ccc2O[C@@H](C)CCCCO[C@@H]1CN(C)C(=O)Nc1ccccc1	.	+
NC(=O)c1c(NC(=O)Cn2c(=O)oc3ccccc32)sc2c1CCCC2	3.0	i
NCCNS(=O)(=O)c1cccc2c(Cl)cccc12	4.8	i
COc1cc2c(cc1OC)CN(C(=O)CSc1ncnc3sc(C)c(C)c13)CC2	0.6	i
SMILES	STK33 kin inh	ID4 SMM
Cc1cc(SCC(=O)Nc2sc3c(c2C#N)CCCC3)nc2ccccc12	0.1	i
C[C@@H]1CN([C@H](C)CO)C(=O)c2cc(-c3cccc(C(=O)N(C)C)c3)cnc2O[C@H]1CN(C)C	.	+
C[C@H]1CCCCO[C@H](CN(C)C(=O)Nc2ccccc2)[C@@H](C)CN([C@@H](C)CO)C(=O)c2cc(NS(C)(=O)=O)ccc2O1	.	i
COC(=O)CN(c1ccc(C)c(C)c1)S(=O)(=O)c1ccccc1	-1.9	i
CNC[C@H]1Oc2ccc(NC(=O)CCN3CCOCC3)cc2CC(=O)N([C@@H](C)CO)C[C@@H]1C	1.9	+
NC(=O)CSc1nc(N)c(-c2ccccc2)c(=O)[nH]1	-0.8	i
C[C@@H]1CN([C@@H](C)CO)S(=O)(=O)c2ccc(C3=CCCC3)cc2O[C@@H]1CN(C)C(=O)Nc1ccc2c(c1)OCO2	.	i
CN(C)C1=NC(C(F)(F)F)(C(F)(F)F)N=C(c2ccccc2)O1	.	i
COc1ccc2ccccc2c1C=C1C(=O)OC2(CCCC2)OC1=O	.	i
C=CCN1CCN(c2nc3ccccc3nc2C#N)CC1	-0.9	+
